According to PubChem BioAssay (EPA / NIEHS):
Results filed as inconclusive are left out. Calls of active or inactive are those of the source. The calls were made as follows: active = hit-call score of the fitted dose curve at least 0.9, where 1 is the maximum; inconclusive = response in the unintended direction; inactive = score below 0.9.

Experiments:
[1] = ATG_XTT_Cytotoxicity: Cytotoxicity Assessment in the Attagene TRANS-FACTORIAL HepG2 Assay (AID 2283584)
Summary of the method: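 HepG2 human liver cells, transiently transfected with multiple GAL4-UAS reporter units, were dosed and read at 24 h by XTT as cell number. Loss of signal was fitted relative to DMSO negative control baseline.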

[2] = TOX21_p53_BLA_p2_viability: Viability Assessment in the Tox21 HCT-116 p53 Agonism Beta-lactamase Assay, Phase 2 (AID 2283591);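 also: compound exposure lasted 16 h at 37 °C; actives lower the ATP signal meaning cytotoxicity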
Summary of the method: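 Cytotoxicity readout: CellTiter-Glo ATP luminescence, 30 min at room temperature, after the beta-lactamase read. Cells were HCT116 exposed 16 h at 37C to compounds pin-transferred at 217-fold dilution from DMSO stocks.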

[3] = target: Cellular tumor antigen p53 (Homo sapiens) (UniProt P04637); experiment: TOX21_p53_BLA_p2_ratio: Tox21 HCT-116 p53 Agonism Beta-lactamase Assay, Ratio, Phase 2 (AID 2283592)
Sequence of Cellular tumor antigen p53 (Homo sapiens) (P04637 whole entry, looked up): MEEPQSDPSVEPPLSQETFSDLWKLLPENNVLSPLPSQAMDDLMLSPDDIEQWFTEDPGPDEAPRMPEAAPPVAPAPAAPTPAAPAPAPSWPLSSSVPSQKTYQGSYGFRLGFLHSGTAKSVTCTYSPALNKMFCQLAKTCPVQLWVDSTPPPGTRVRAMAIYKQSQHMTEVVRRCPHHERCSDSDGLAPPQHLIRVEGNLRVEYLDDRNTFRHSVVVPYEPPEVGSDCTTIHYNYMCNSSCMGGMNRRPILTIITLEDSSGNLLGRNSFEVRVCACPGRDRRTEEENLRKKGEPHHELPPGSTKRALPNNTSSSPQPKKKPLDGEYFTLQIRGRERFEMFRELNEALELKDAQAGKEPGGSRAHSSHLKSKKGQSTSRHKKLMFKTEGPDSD
Summary of the method: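 Ratio endpoint: beta-lactamase cleavage of CCF4-AM, blue (460 nm) over green (530 nm). HCT116 reporter line; 16 h treatment, 37C; substrate 2 h RT.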

[4] = TOX21_p53_BLA_p3_viability: Viability Assessment in the Tox21 HCT-116 p53 Agonism Beta-lactamase Assay, Phase 3 (AID 2283593);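 also: cells exposed to compound for 16 h before reading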
Summary of the method: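 Cellular ATP was quantified by CellTiter-Glo luminescence, read after 30 min at room temperature. Beforehand, HCT116 cells (4000/well) received compound 5 h post-seeding, 217-fold diluted from DMSO, then incubated 16 h at 37C.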

## CC1(C)[C@@H]2CC[C@@]1(C)C(=O)C2
[1]
  outcome: inactive
[2]
  outcome: inactive
[3]
  outcome: inactive
[4]
  outcome: inactive

## CC1(C)CCC[C@]2(C)[C@H]3CC(=O)O[C@]3(C)CC[C@@H]12
[1]
  outcome: inactive
[2]
  outcome: inactive
[3]
  outcome: inactive
[4]
  outcome: inactive

## CCCCCCC=O
[1]
  outcome: inactive
[2]
  outcome: inactive
[3]
  outcome: inactive
[4]
  outcome: inactive

## C=C(C)C(=O)OCC(O)COc1ccc(C(C)(C)c2ccc(OCC(O)COC(=O)C(=C)C)cc2)cc1 (stereo not given)
[1]
  outcome: inactive
[2]
  AC50: 69.2 µM (active)
[3]
  outcome: inactive
[4]
  outcome: inactive

## CC(C)c1ccc(O)c(C(C)C)c1
[1]
  outcome: inactive
[2]
  outcome: inactive
[3]
  outcome: inactive
[4]
  outcome: inactive

## C=C(C)C1CC=C(C)C(OC(C)=O)C1 (stereo not given)
[1]
  outcome: inactive
[3]
  outcome: inactive

## CC(C)(c1ccccc1)c1ccc(Nc2ccc(C(C)(C)c3ccccc3)cc2)cc1
[1]
  outcome: inactive
[2]
  outcome: inactive
[3]
  outcome: inactive
[4]
  outcome: inactive

## C=C(C)C1CC=C(C)CC1 (stereo not given)
[1]
  outcome: inactive
[2]
  outcome: inactive
[4]
  outcome: inactive

## CC=C(C)C=CC=C(C)C
[1]
  outcome: inactive
[4]
  outcome: inactive

## CCCCOCCOC(=O)COc1ccc(Cl)cc1Cl
[2]
  outcome: inactive
[3]
  outcome: inactive

## CN(C)Cc1cc(CN(C)C)c(O)c(CN(C)C)c1
[1]
  outcome: inactive
[3]
  outcome: inactive
[4]
  outcome: inactive

## CC(=O)OCC=C(C)C
[1]
  outcome: inactive
[3]
  outcome: inactive

## CCCCCCO
[2]
  outcome: inactive
[3]
  outcome: inactive
